Only a selection was taken, and the strongest signals are over-represented in it overall.
How the values were obtained:
Assay in all cases: glycan array binding signal (z-score within array); higher = stronger binding
Settings in all cases: glycan notation: IUPAC condensed, linker removed
[1] = biological target: Fuc(a1-2)Gal(b1-3)GlcNAc(b1-2)Man(a1-3)[Fuc(a1-2)Gal(b1-3)GlcNAc(b1-2)Man(a1-6)]Man(b1-4)GlcNAc(b1-4)GlcNAc
Method in brief: (§1)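 Negative Z-scores can be read as non-binding. The Z-score is calculated within each array and then averaged across arrays of one protein sequence at different concentrations or buffers and across linkers. Arrays, 3228 in all, were curated from the Consortium for Functional Glycomics database and kept only where the protein sequence was available.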

[2] = biological target: Fuc(a1-2)Gal(b1-4)GlcNAc(b1-3)GalNAc
Method in brief: as §1

[3] = biological target: Fuc(a1-2)[Gal(a1-3)]Gal(b1-4)Glc
Method in brief: as §1

[4] = biological target: Fuc(a1-2)[GalNAc(a1-4)]Gal(b1-4)GlcNAc
Method in brief: as §1

[5] = biological target: Fuc(a1-3)[Gal(b1-4)]GlcNAc(b1-3)Gal(b1-3)[Fuc(a1-4)]GlcNAc
Method in brief: as §1

[6] = biological target: Fuc(a1-3)[Gal3S(b1-4)]Glc
Method in brief: as §1

[7] = biological target: Fuc(a1-3)[GalNAc(b1-4)]GlcNAc6S
Method in brief: as §1

Gal(a1-3)GalNAc = biological target: Gal(a1-3)GalNAc
Method in brief: as §1

Gal(a1-6)Glc = biological target: Gal(a1-6)Glc
Method in brief: as §1

Gal(b1-3)GalNAc = biological target: Gal(b1-3)GalNAc
Method in brief: as §1

[8] = biological target: Gal(b1-3)GlcNAc(a1-3)Gal(b1-4)GlcNAc
Method in brief: as §1

[9] = biological target: Gal(b1-3)GlcNAc(b1-3)Gal(b1-4)GlcNAc(b1-2)Man(a1-3)[Gal(b1-3)GlcNAc(b1-3)Gal(b1-4)GlcNAc(b1-2)Man(a1-6)]Man(b1-4)GlcNAc(b1-4)GlcNAc
Method in brief: as §1

[10] = biological target: Gal(b1-3)GlcNAc(b1-3)Gal(b1-4)GlcNAc(b1-6)[Gal(b1-3)GlcNAc(b1-3)]Gal(b1-4)Glc
Method in brief: as §1

[11] = biological target: Gal(b1-3)[Fuc(a1-4)]GlcNAc(b1-3)Gal(b1-4)[Fuc(a1-3)]GlcNAc
Method in brief: as §1

Gal(b1-4)Gal = biological target: Gal(b1-4)Gal
Method in brief: as §1

[12] = biological target: Gal(b1-4)GlcNAc(b1-2)Man(a1-3)[Man(a1-6)]Man(b1-4)GlcNAc(b1-4)GlcNAc
Method in brief: as §1

[13] = biological target: Gal(b1-4)GlcNAc(b1-3)Gal(b1-4)GlcNAc(b1-3)Gal(b1-4)GlcNAc(b1-2)Man(a1-3)[Gal(b1-4)GlcNAc(b1-3)Gal(b1-4)GlcNAc(b1-3)Gal(b1-4)GlcNAc(b1-2)Man(a1-6)]Man(b1-4)GlcNAc(b1-4)GlcNAc
Method in brief: as §1

[14] = biological target: Gal(b1-4)GlcNAc(b1-3)Gal(b1-4)GlcNAc(b1-3)Gal(b1-4)GlcNAc(b1-3)Gal(b1-4)GlcNAc(b1-3)Gal(b1-4)GlcNAc(b1-2)Man(a1-3)[Gal(b1-4)GlcNAc(b1-3)Gal(b1-4)GlcNAc(b1-3)Gal(b1-4)GlcNAc(b1-3)Gal(b1-4)GlcNAc(b1-3)Gal(b1-4)GlcNAc(b1-2)Man(a1-6)]Man(b1-4)GlcNAc(b1-4)GlcNAc
Method in brief: as §1

[15] = biological target: Gal(b1-4)GlcNAc(b1-3)Gal(b1-4)GlcNAc(b1-3)Gal(b1-4)GlcNAc(b1-3)Gal(b1-4)GlcNAc(b1-3)Gal(b1-4)GlcNAc(b1-2)Man(a1-3)[Gal(b1-4)GlcNAc(b1-3)Gal(b1-4)GlcNAc(b1-3)Gal(b1-4)GlcNAc(b1-3)Gal(b1-4)GlcNAc(b1-3)Gal(b1-4)GlcNAc(b1-2)Man(a1-6)]Man(b1-4)GlcNAc(b1-4)[Fuc(a1-6)]GlcNAc
Method in brief: as §1

[16] = biological target: Gal(b1-4)GlcNAc(b1-3)Gal(b1-4)GlcNAc(b1-3)Gal(b1-4)GlcNAc(b1-3)Gal(b1-4)GlcNAc(b1-3)Gal(b1-4)GlcNAc(b1-2)[Gal(b1-4)GlcNAc(b1-3)Gal(b1-4)GlcNAc(b1-3)Gal(b1-4)GlcNAc(b1-3)Gal(b1-4)GlcNAc(b1-3)Gal(b1-4)GlcNAc(b1-6)]Man(a1-6)[Gal(b1-4)GlcNAc(b1-3)Gal(b1-4)GlcNAc(b1-3)Gal(b1-4)GlcNAc(b1-3)Gal(b1-4)GlcNAc(b1-3)Gal(b1-4)GlcNAc(b1-2)Man(a1-3)]Man(b1-4)GlcNAc(b1-4)[Fuc(a1-6)]GlcNAc
Method in brief: as §1

[17] = biological target: Gal(b1-4)GlcNAc(b1-6)Gal(b1-4)GlcNAc
Method in brief: as §1

Gal3S(b1-4)GlcNAc = biological target: Gal3S(b1-4)GlcNAc
Method in brief: as §1

Gal6S(b1-3)GlcNAc = biological target: Gal6S(b1-3)GlcNAc
Method in brief: as §1

GalNAc(b1-4)GlcNAc = biological target: GalNAc(b1-4)GlcNAc
Method in brief: as §1

[18] = biological target: GlcNAc(b1-2)[GlcNAc(b1-6)]Man(a1-6)[GlcNAc(b1-4)][GlcNAc(b1-2)Man(a1-3)]Man(b1-4)GlcNAc(b1-4)GlcNAc
Method in brief: as §1

[19] = biological target: GlcNAc(b1-3)Gal(b1-4)GlcNAc(b1-3)Gal(b1-4)GlcNAc(b1-3)Gal(b1-4)GlcNAc(b1-3)Gal(b1-4)GlcNAc(b1-2)Man(a1-3)[GlcNAc(b1-3)Gal(b1-4)GlcNAc(b1-3)Gal(b1-4)GlcNAc(b1-3)Gal(b1-4)GlcNAc(b1-3)Gal(b1-4)GlcNAc(b1-2)Man(a1-6)]Man(b1-4)GlcNAc(b1-4)[Fuc(a1-6)]GlcNAc
Method in brief: as §1

GlcNAc(b1-4)GlcNAc = biological target: GlcNAc(b1-4)GlcNAc
Method in brief: as §1

Kdn(a2-3)Gal(b1-4)Glc = biological target: Kdn(a2-3)Gal(b1-4)Glc
Method in brief: as §1

Kdn(a2-3)Gal(b1-4)GlcNAc = biological target: Kdn(a2-3)Gal(b1-4)GlcNAc
Method in brief: as §1

Man(a1-2)Man(a1-3)Man = biological target: Man(a1-2)Man(a1-3)Man
Method in brief: as §1

[20] = biological target: Man(a1-2)Man(a1-3)[Man(a1-2)Man(a1-6)]Man(a1-6)[Man(a1-2)Man(a1-2)Man(a1-3)]Man
Method in brief: as §1

[21] = biological target: Neu5Ac(a2-3)Gal(b1-3)GalNAc(b1-3)Gal(a1-4)Gal(b1-4)Glc
Method in brief: as §1

[22] = biological target: Neu5Ac(a2-3)Gal(b1-3)GlcNAc(b1-6)GalNAc
Method in brief: as §1

[23] = biological target: Neu5Ac(a2-3)Gal(b1-3)[Fuc(a1-4)]GlcNAc(b1-3)Gal(b1-3)[Fuc(a1-4)]GlcNAc
Method in brief: as §1

[24] = biological target: Neu5Ac(a2-3)Gal(b1-4)GlcNAc(b1-2)Man(a1-3)[Neu5Ac(a2-6)Gal(b1-4)GlcNAc(b1-2)Man(a1-6)]Man(b1-4)GlcNAc(b1-4)GlcNAc
Method in brief: as §1

[25] = biological target: Neu5Ac(a2-3)Gal(b1-4)GlcNAc(b1-2)[Neu5Ac(a2-3)Gal(b1-4)GlcNAc(b1-4)]Man(a1-3)[GlcNAc(b1-4)][Neu5Ac(a2-3)Gal(b1-4)GlcNAc(b1-2)[Neu5Ac(a2-3)Gal(b1-4)GlcNAc(b1-6)]Man(a1-6)]Man(b1-4)GlcNAc(b1-4)GlcNAc
Method in brief: as §1

[26] = biological target: Neu5Ac(a2-3)Gal(b1-4)GlcNAc(b1-3)Gal(b1-4)GlcNAc(b1-3)[Neu5Ac(a2-3)Gal(b1-4)GlcNAc(b1-3)Gal(b1-4)GlcNAc(b1-6)]GalNAc
Method in brief: as §1

[27] = biological target: Neu5Ac(a2-3)Gal(b1-4)[Fuc(a1-3)]GlcNAc(b1-2)Man
Method in brief: as §1

[28] = biological target: Neu5Ac(a2-3)[GalNAc(b1-4)]Gal(b1-4)GlcNAc
Method in brief: as §1

[29] = biological target: Neu5Ac(a2-6)Gal(b1-4)GlcNAc(b1-3)Gal(b1-4)[Fuc(a1-3)]GlcNAc(b1-3)Gal(b1-4)[Fuc(a1-3)]GlcNAc
Method in brief: as §1

[30] = biological target: Neu5Ac(a2-8)Neu5Ac(a2-8)Neu5Ac
Method in brief: as §1

Neu5Gc(a2-3)Gal(b1-4)Glc = biological target: Neu5Gc(a2-3)Gal(b1-4)Glc
Method in brief: as §1

[31] = biological target: Neu5Gc(a2-3)Gal(b1-4)[Fuc(a1-3)]GlcNAc
Method in brief: as §1

[32] = biological target: Neu5Gc(a2-8)Neu5Gc(a2-6)Gal(b1-4)GlcNAc
Method in brief: as §1

B1: Als3-2 (Candida albicans) (protein)
chain: KTITGVFNSFNSLTWSNAATYNYKGPGTPTWNAVLGWSLDGTSASPGDTFTLNMPCVFKFTTSQTSVDLTAHGVKYATCQFQAGEEFMTFSTLTCTVSNTLTPSIKALGTVTLPLAFNVGGTGSSVDLEDSKCFTAGTNTVTFNDGGKKISINVDFERSNVDPKGYLTD
glycan array binding signal (z-score) [1]: 7.12 | glycan array binding signal (z-score) [2]: 9.17 | glycan array binding signal (z-score) [3]: -0.338 | glycan array binding signal (z-score) [4]: -0.444 | glycan array binding signal (z-score) [5]: 3.23 | glycan array binding signal (z-score) [6]: -0.64 | glycan array binding signal (z-score) [7]: 0.076 | glycan array binding signal (z-score) (Gal(a1-3)GalNAc): -0.308 | glycan array binding signal (z-score) (Gal(a1-6)Glc): -0.625 | glycan array binding signal (z-score) (Gal(b1-3)GalNAc): -0.398 | glycan array binding signal (z-score) [8]: -0.203 | glycan array binding signal (z-score) [9]: 2.3 | glycan array binding signal (z-score) [10]: -0.603 | glycan array binding signal (z-score) [11]: -0.461 | glycan array binding signal (z-score) (Gal(b1-4)Gal): -0.552 | glycan array binding signal (z-score) [12]: 0.449 | glycan array binding signal (z-score) [13]: 3.26 | glycan array binding signal (z-score) [14]: 5.24 | glycan array binding signal (z-score) [15]: 3.26 | glycan array binding signal (z-score) [16]: 3.16 | glycan array binding signal (z-score) [17]: 1.11 | glycan array binding signal (z-score) (Gal3S(b1-4)GlcNAc): 0.36 | glycan array binding signal (z-score) (Gal6S(b1-3)GlcNAc): 3.68 | glycan array binding signal (z-score) (GalNAc(b1-4)GlcNAc): 0.934 | glycan array binding signal (z-score) [18]: -0.7 | glycan array binding signal (z-score) [19]: 3.13 | glycan array binding signal (z-score) (GlcNAc(b1-4)GlcNAc): 0.531 | glycan array binding signal (z-score) (Kdn(a2-3)Gal(b1-4)Glc): -0.075 | glycan array binding signal (z-score) (Kdn(a2-3)Gal(b1-4)GlcNAc): -0.528 | glycan array binding signal (z-score) (Man(a1-2)Man(a1-3)Man): -0.511 | glycan array binding signal (z-score) [20]: -0.73 | glycan array binding signal (z-score) [21]: -0.583 | glycan array binding signal (z-score) [22]: 1.45 | glycan array binding signal (z-score) [23]: -0.524 | glycan array binding signal (z-score) [24]: -0.401 | glycan array binding signal (z-score) [25]: 3.2 | glycan array binding signal (z-score) [26]: 6.15 | glycan array binding signal (z-score) [27]: 0.73 | glycan array binding signal (z-score) [28]: -0.449 | glycan array binding signal (z-score) [29]: -0.584 | glycan array binding signal (z-score) [30]: -0.398 | glycan array binding signal (z-score) (Neu5Gc(a2-3)Gal(b1-4)Glc): 0.047 | glycan array binding signal (z-score) [31]: -0.059 | glycan array binding signal (z-score) [32]: -0.628

Source: the supplement of paper PMC8728848
